Shown is part of a subset that was picked to be rich in hits.
TTR transcr act = TTR transcription activation, primary screen; hit rate 1.3% among 92,000; SH-SY5Y TTR promoter Gaussia luciferase, luminescence; 100% = recombinant luciferase protein wells; AID 1117267; activation, % at 16.7 µM;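 active means activation above the mean of all tested compounds plus 3 SD, cut at about 9.5% in these data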;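 further: cells exposed to compounds for one day before reading; 0% = median of all test compound wells on the plate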
HuH7 TTR inh = counter-screen for TTR activators: TTR transcription inhibitors in HuH7 cells; hit rate 4% among 1,100; HuH7 TTR promoter-Gaussia luciferase reporter, luminescence; shares compounds with TTR transcr act; inhibition, % at 16.7 µM;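 active means average inhibition above the solvent-only control wells' mean plus 3 SD, cut at about 15% in these data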;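 further: 0% = cells with DMSO only and 100% = cells with inhibitor control FD; inhibitors lower well luminescence so higher value means more inhibition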
TTR act confirm = confirmation of human transthyretin transcription activators; activation, % at 16.7 µM; SHSY5Y TTR promoter Gaussia luciferase, luminescence; 100% = purified Lucia enzyme wells, no cells; 1,100 tested, under 10 active; shares compounds with TTR transcr act;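 active means mean activation above a set limit taken from the earlier primary screen, cut at about 11% in these data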;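 further: 0% = DMSO-treated cells and 100% = recombinant Lucia luciferase without cells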
* marks the source's active call; other numbers are inactive results.

`C=C(C=O)CC1CC(O)[C@]2(C)OC3CC4OC5C[C@]6(C)O[C@]7(C)CCC8OC9C[C@]%10(C)OC%11C(C)=CC(=O)OC%11CC%10OC9C[C@@H](C)C8OC7CC6O[C@]5(C)C/C=C\C4OC3CC2O1` (stereo partly drawn) gave TTR transcr act -5.3.
For CC(NC(=O)OC1CC2CCC1(C)C2(C)C)P(=O)(Oc1ccccc1)Oc1ccccc1 (stereo not drawn) the results were TTR transcr act 4.9.
`COc1ccc(C(=O)Nc2cccc(S(=O)(=O)NCc3ccco3)c2)cc1` gave TTR transcr act 10.7*, HuH7 TTR inh -3.2 and TTR act confirm -0.8.
CCOC(=O)N1CCC(NC(=O)CCc2nc(C3=CCN(C)CC3)no2)CC1 was read as TTR transcr act 10.4*, HuH7 TTR inh 2.0 and TTR act confirm 0.0.
C=CCn1c(O)c(C(CC)=NCc2ccc3c(c2)OCO3)c(=O)[nH]c1=O was read as TTR transcr act -0.8.
For COc1ccc(N2C(=O)/C(=C/c3cc(C)n(-c4ccc(C)cn4)c3C)C(=O)NC2=S)c(OC)c1 the results were TTR transcr act 10.7*, HuH7 TTR inh -0.7 and TTR act confirm -0.6.
O=C(/C=C/c1ccc2c(c1)OCO2)c1c(O)n(CCC2=CCCCC2)c(=O)[nH]c1=O was read as TTR transcr act 1.2.
Screening CCCC(=O)NC1=C(N2CC2)C(=O)C(NC(=O)CCC)=C(N2CC2)C1=O returned TTR transcr act 10.8*, HuH7 TTR inh 53.1* and TTR act confirm -2.7.
Screening C=C1[C@@H](C)C2[C@H](Cc3ccccc3)NC(=O)[C@]23[C@H](OC(C)=O)/C=C/[C@@](C)(O)C(=O)[C@@H](C)C/C=C/[C@H]3[C@@H]1O (stereo partly drawn) returned TTR transcr act 1.8.
Screening CCC1(c2ccccc2)C(=O)NC(=S)NC1=O returned TTR transcr act 2.1.
`CCn1c(C)cc(/C=C2\C(=O)NC(=O)N(c3ccccc3C)C2=O)c1C` gave TTR transcr act 1.1.
`CC(C)CCP(=O)(O)O` gave TTR transcr act -0.9.
Screening C[N+]1=C(N)NC2=C3CCCCC3ONC2C1 (stereo not drawn) returned TTR transcr act -1.3.
For COC1CC=C2CCN3CCC4=C(CC(=O)OC4)C23C1 (stereo not drawn) the results were TTR transcr act 0.5.
COP(=O)(OC)C(C)NC(=O)OCc1ccccc1 (stereo not drawn) was read as TTR transcr act 6.1.
For Cc1c(P(=S)(c2ccccc2)c2ccccc2)c2ccccc2n1C the results were TTR transcr act 3.6.
Screening C[C@]12CC[C@@H](O)CC1=CC(=O)C1C2CC[C@]2(C)C(=O)CCC12 (stereo partly drawn) returned TTR transcr act -1.9.
Cc1cccc(-n2c(O)c(/C=N/NC(=O)c3ccncc3)c(=O)[nH]c2=O)c1 was read as TTR transcr act 1.7.
Screening Cc1ccc(-n2c(C)cc(/C=C3/C(=O)NC(=O)N(C)C3=O)c2C)cc1 returned TTR transcr act 1.2.
`CC(C)OC(=O)C1C(c2ccc(I)cc2)CC2CCC1N2C` (stereo not drawn) gave TTR transcr act -0.9.
CN1C(=O)N(C)C(=O)C(NS(=O)(=O)c2ccc(N)cc2)(c2ccccc2)C1=O was read as TTR transcr act 7.8.
`CC1(C)CC2CCC(O)C2C(CCO)N1` (stereo not drawn) gave TTR transcr act 1.2.
For O=C(NC(CCC(O)CO)P(=O)(Oc1ccccc1)Oc1ccccc1)OCc1ccccc1 (stereo not drawn) the results were TTR transcr act -1.4.
`C1CN(P2(N3CC3)=NP(N3CC3)(N3CC3)=NP(N3CC3)(N3CC3)=N2)CCO1` (stereo not drawn) gave TTR transcr act 0.7.
`O=C(NC12CC3CC(CC(C3)C1)C2)OC1CN2CCC1CC2` (stereo not drawn) gave TTR transcr act 12.8*, HuH7 TTR inh -14.7 and TTR act confirm 0.2.
For CN1C(=O)C(Cc2ccsc2)C(=O)N(C)C1=O the results were TTR transcr act 12.3*, HuH7 TTR inh -8.0 and TTR act confirm -0.2.
O=C(N/N=C/c1c(O)n(-c2ccccc2)c(=O)[nH]c1=O)c1ccncc1 was read as TTR transcr act 12.8*, HuH7 TTR inh -0.3 and TTR act confirm 0.5.
O=C(Nc1ccc(Cl)c(Cl)c1)c1ccco1 was read as TTR transcr act -2.2.
CCCCn1c(O)c(C(=O)/C=C/c2ccc3c(c2)OCO3)c(=O)[nH]c1=O was read as TTR transcr act 21.1*, HuH7 TTR inh 15.2* and TTR act confirm 0.9.
`CCCC(=O)Nc1ccc(N2CCN(CC)CC2)c(Cl)c1` gave TTR transcr act -0.5.
Brc1ccc(-[n+]2c(-c3ccccc3)cc(-c3ccccc3)cc2-c2ccccc2)cc1 was read as TTR transcr act -9.3.
For C=CCOC(=O)C1=C(C)OC(N)=C(C#N)C12C(=O)N(CN1CCOCC1)c1ccccc12 (stereo not drawn) the results were TTR transcr act 11.5*, HuH7 TTR inh -10.8 and TTR act confirm 1.4.
COc1ccc(OC(=O)N(C)C[C@@H]2OCc3cnnn3CCCC(=O)N([C@H](C)CO)C[C@@H]2C)cc1 was read as TTR transcr act 1.2.
COCCOC(=O)C1=C(N)OC(C)=C(C(=O)OC)C12C(=O)Nc1ccccc12 (stereo not drawn) was read as TTR transcr act 0.9.
COC(=O)C1=C(c2cccc(OCc3ccccc3)c2)C[C@@H]2CC[C@H]1N2C(=O)NCCOc1ccccc1 was read as TTR transcr act -2.9.
CC[C@]12CCN(CC3(O)CC3)C(Cc3ccc(O)cc31)C2(C)C was read as TTR transcr act 4.4.
`CN1C(=O)C(C2CCCCC2)C(=O)N(C)C1=O` gave TTR transcr act 0.1.
COc1ccc(Cn2c(N)c(C(=O)NCc3ccco3)c3nc4ccccc4nc32)cc1OC was read as TTR transcr act 2.8.
For C[N+](C)(C)CC1CCCC1=O (stereo not drawn) the results were TTR transcr act 2.6.
Screening CC1([N+](=O)[O-])COP(=O)(NC2CC2)OC1 (stereo not drawn) returned TTR transcr act 0.2.
Screening CCOC1=C(N2CC2)C(=O)C(OCC)=C(N2CC2)C1=O returned TTR transcr act -0.8.
Screening Cc1ncoc1C(=O)NCC1=C(c2ccc3ccccc3c2)C[C@@H]2CC[C@H]1N2Cc1ccco1 returned TTR transcr act -0.1.
Cc1ccc(-n2c(O)c(/C=N/NC(=O)c3ccncc3)c(=O)[nH]c2=O)cc1 was read as TTR transcr act -1.9.
CN1C(=O)C(Cc2ccccc2)C(=O)N(C)C1=O was read as TTR transcr act 0.3.
CCOC(=O)C1=C(N)Oc2c(c(=O)oc3ccccc23)C12C(=O)N(C)c1ccccc12 (stereo not drawn) was read as TTR transcr act 1.6.

From PubChem
